Source: the supplement of paper PMC7411054
Counter-ions that a name gives are not always drawn.

Key:
Experiment in all cases: phenotypically active (imaging signature differs from DMSO and reproducible) at any of 0.3-9 uM (binary (1 = active, 0 = inactive)); higher = active
Details in all cases: treatment time: 24 h
A549-ACTB-RAB5A = test system: A549-ACTB-RAB5A
Procedure, shortened: (§1)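 Cells from fifteen gene-edited reporter lines (A549, HepG2 and WPMY1) were treated for 24 h at 0.3, 1, 3 or 9 µM and imaged live, four wells per condition. Features were normalised per well to solvent control wells. A condition deviated if ≥3 of 4 wells passed the 95th percentile of control Euclidean distances and was reproducible if its median replicate Pearson correlation beat the 95th percentile of non-replicates; phenotypic activity needed both.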

A549-CANX-COX4 = test system: A549-CANX-COX4
Procedure, shortened: as §1

A549-GM130-SQSTM1 = test system: A549-GM130-SQSTM1
Procedure, shortened: as §1

A549-TP53BP1-CLTA = test system: A549-TP53BP1-CLTA
Procedure, shortened: as §1

A549-TUBA1B-RELA = test system: A549-TUBA1B-RELA
Procedure, shortened: as §1

HepG2-ACTB-RAB5A = test system: HepG2-ACTB-RAB5A
Procedure, shortened: as §1

HepG2-CANX-COX4 = test system: HepG2-CANX-COX4
Procedure, shortened: as §1

HepG2-GM130-SQSTM1 = test system: HepG2-GM130-SQSTM1
Procedure, shortened: as §1

HepG2-TP53BP1-CLTA = test system: HepG2-TP53BP1-CLTA
Procedure, shortened: as §1

HepG2-TUBA1B-RELA = test system: HepG2-TUBA1B-RELA
Procedure, shortened: as §1

WPMY1-ACTB-RAB5A = test system: WPMY1-ACTB-RAB5A
Procedure, shortened: as §1

WPMY1-CANX-COX4 = test system: WPMY1-CANX-COX4
Procedure, shortened: as §1

WPMY1-GM130-SQSTM1 = test system: WPMY1-GM130-SQSTM1
Procedure, shortened: as §1

WPMY1-TP53BP1-CLTA = test system: WPMY1-TP53BP1-CLTA
Procedure, shortened: as §1

WPMY1-TUBA1B-RELA = test system: WPMY1-TUBA1B-RELA
Procedure, shortened: as §1

Measured: phenotypically active

Cc1ccc2ccc(C(Nc3ccccc3)c3ccccc3)c(O)c2n1 (stereo not given)
inactive: A549-ACTB-RAB5A 0 | A549-CANX-COX4 0 | A549-GM130-SQSTM1 0 | A549-TP53BP1-CLTA 0 | A549-TUBA1B-RELA 0 | HepG2-ACTB-RAB5A 0 | HepG2-CANX-COX4 0 | HepG2-GM130-SQSTM1 0 | HepG2-TP53BP1-CLTA 0 | HepG2-TUBA1B-RELA 0 | WPMY1-ACTB-RAB5A 0 | WPMY1-CANX-COX4 0 | WPMY1-GM130-SQSTM1 0 | WPMY1-TP53BP1-CLTA 0 | WPMY1-TUBA1B-RELA 0

C[N+](C)(C)CCCCCC[N+](C)(C)C [Hexamethonium bromide]
inactive: A549-ACTB-RAB5A 0 | A549-CANX-COX4 0 | A549-GM130-SQSTM1 0 | A549-TP53BP1-CLTA 0 | A549-TUBA1B-RELA 0 | HepG2-ACTB-RAB5A 0 | HepG2-CANX-COX4 0 | HepG2-GM130-SQSTM1 0 | HepG2-TP53BP1-CLTA 0 | HepG2-TUBA1B-RELA 0 | WPMY1-ACTB-RAB5A 0 | WPMY1-CANX-COX4 0 | WPMY1-GM130-SQSTM1 0 | WPMY1-TP53BP1-CLTA 0 | WPMY1-TUBA1B-RELA 0

O=c1ncccn1[C@@H]1O[C@H](CO)[C@@H](O)[C@H]1O [Zebularine]
inactive: A549-ACTB-RAB5A 0 | A549-CANX-COX4 0 | A549-GM130-SQSTM1 0 | A549-TP53BP1-CLTA 0 | A549-TUBA1B-RELA 0 | HepG2-ACTB-RAB5A 0 | HepG2-CANX-COX4 0 | HepG2-GM130-SQSTM1 0 | HepG2-TP53BP1-CLTA 0 | HepG2-TUBA1B-RELA 0 | WPMY1-ACTB-RAB5A 0 | WPMY1-CANX-COX4 0 | WPMY1-GM130-SQSTM1 0 | WPMY1-TP53BP1-CLTA 0 | WPMY1-TUBA1B-RELA 0

CC(=O)CCCCn1c(=O)c2c(ncn2C)n(C)c1=O [Pentoxifylline]
inactive: A549-ACTB-RAB5A 0 | A549-CANX-COX4 0 | A549-GM130-SQSTM1 0 | A549-TP53BP1-CLTA 0 | A549-TUBA1B-RELA 0 | HepG2-ACTB-RAB5A 0 | HepG2-CANX-COX4 0 | HepG2-GM130-SQSTM1 0 | HepG2-TP53BP1-CLTA 0 | HepG2-TUBA1B-RELA 0 | WPMY1-ACTB-RAB5A 0 | WPMY1-CANX-COX4 0 | WPMY1-GM130-SQSTM1 0 | WPMY1-TP53BP1-CLTA 0 | WPMY1-TUBA1B-RELA 0

Cc1nc2c(O)cccc2c(=O)[nH]1
inactive: A549-ACTB-RAB5A 0 | A549-CANX-COX4 0 | A549-GM130-SQSTM1 0 | A549-TP53BP1-CLTA 0 | A549-TUBA1B-RELA 0 | HepG2-ACTB-RAB5A 0 | HepG2-CANX-COX4 0 | HepG2-GM130-SQSTM1 0 | HepG2-TP53BP1-CLTA 0 | HepG2-TUBA1B-RELA 0 | WPMY1-ACTB-RAB5A 0 | WPMY1-CANX-COX4 0 | WPMY1-GM130-SQSTM1 0 | WPMY1-TP53BP1-CLTA 0 | WPMY1-TUBA1B-RELA 0

CCC(NC(C)C)C(O)c1ccc(O)c(O)c1 (stereo not given) [isoetharine]
inactive: A549-ACTB-RAB5A 0 | A549-CANX-COX4 0 | A549-GM130-SQSTM1 0 | A549-TP53BP1-CLTA 0 | A549-TUBA1B-RELA 0 | HepG2-ACTB-RAB5A 0 | HepG2-CANX-COX4 0 | HepG2-GM130-SQSTM1 0 | HepG2-TP53BP1-CLTA 0 | HepG2-TUBA1B-RELA 0 | WPMY1-ACTB-RAB5A 0 | WPMY1-CANX-COX4 0 | WPMY1-GM130-SQSTM1 0 | WPMY1-TP53BP1-CLTA 0 | WPMY1-TUBA1B-RELA 0

N[C@@H](C(=O)O)c1ccc(C(=O)O)c(C(=O)O)c1
inactive: A549-ACTB-RAB5A 0 | A549-CANX-COX4 0 | A549-GM130-SQSTM1 0 | A549-TP53BP1-CLTA 0 | A549-TUBA1B-RELA 0 | HepG2-ACTB-RAB5A 0 | HepG2-CANX-COX4 0 | HepG2-GM130-SQSTM1 0 | HepG2-TP53BP1-CLTA 0 | HepG2-TUBA1B-RELA 0 | WPMY1-ACTB-RAB5A 0 | WPMY1-CANX-COX4 0 | WPMY1-GM130-SQSTM1 0 | WPMY1-TP53BP1-CLTA 0 | WPMY1-TUBA1B-RELA 0

CC1(C)[C@@H](O)CC[C@]2(C)[C@H]3C(=O)C=C4[C@@H]5C[C@@](C)(C(=O)O)CC[C@]5(C)CC[C@@]4(C)[C@]3(C)CC[C@@H]12 [Glycyrrhetinic Acid]
inactive: A549-ACTB-RAB5A 0 | A549-CANX-COX4 0 | A549-GM130-SQSTM1 0 | A549-TP53BP1-CLTA 0 | A549-TUBA1B-RELA 0 | HepG2-ACTB-RAB5A 0 | HepG2-CANX-COX4 0 | HepG2-GM130-SQSTM1 0 | HepG2-TP53BP1-CLTA 0 | HepG2-TUBA1B-RELA 0 | WPMY1-ACTB-RAB5A 0 | WPMY1-CANX-COX4 0 | WPMY1-GM130-SQSTM1 0 | WPMY1-TP53BP1-CLTA 0 | WPMY1-TUBA1B-RELA 0

CN(C(=O)CCCOc1ccc2[nH]c(=O)ccc2c1)C1CCCCC1 [Cilostamide]
inactive: A549-ACTB-RAB5A 0 | A549-CANX-COX4 0 | A549-GM130-SQSTM1 0 | A549-TP53BP1-CLTA 0 | A549-TUBA1B-RELA 0 | HepG2-ACTB-RAB5A 0 | HepG2-CANX-COX4 0 | HepG2-GM130-SQSTM1 0 | HepG2-TP53BP1-CLTA 0 | HepG2-TUBA1B-RELA 0 | WPMY1-ACTB-RAB5A 0 | WPMY1-CANX-COX4 0 | WPMY1-GM130-SQSTM1 0 | WPMY1-TP53BP1-CLTA 0 | WPMY1-TUBA1B-RELA 0

CN1C(=O)CC(C)(c2ccccc2)C1=O (stereo not given) [methsuximide]
inactive: A549-ACTB-RAB5A 0 | A549-CANX-COX4 0 | A549-GM130-SQSTM1 0 | A549-TP53BP1-CLTA 0 | A549-TUBA1B-RELA 0 | HepG2-ACTB-RAB5A 0 | HepG2-CANX-COX4 0 | HepG2-GM130-SQSTM1 0 | HepG2-TP53BP1-CLTA 0 | HepG2-TUBA1B-RELA 0 | WPMY1-ACTB-RAB5A 0 | WPMY1-CANX-COX4 0 | WPMY1-GM130-SQSTM1 0 | WPMY1-TP53BP1-CLTA 0 | WPMY1-TUBA1B-RELA 0

C=CCc1ccccc1OC[C@@H](O)CNC(C)C [Alprenolol hydrochloride]
inactive: A549-ACTB-RAB5A 0 | A549-CANX-COX4 0 | A549-GM130-SQSTM1 0 | A549-TP53BP1-CLTA 0 | A549-TUBA1B-RELA 0 | HepG2-ACTB-RAB5A 0 | HepG2-CANX-COX4 0 | HepG2-GM130-SQSTM1 0 | HepG2-TP53BP1-CLTA 0 | HepG2-TUBA1B-RELA 0 | WPMY1-ACTB-RAB5A 0 | WPMY1-CANX-COX4 0 | WPMY1-GM130-SQSTM1 0 | WPMY1-TP53BP1-CLTA 0 | WPMY1-TUBA1B-RELA 0

NS(=O)(=O)c1cc(C2(O)NC(=O)c3ccccc32)ccc1Cl (stereo not given) [chlorthalidone]
inactive: A549-ACTB-RAB5A 0 | A549-CANX-COX4 0 | A549-GM130-SQSTM1 0 | A549-TP53BP1-CLTA 0 | A549-TUBA1B-RELA 0 | HepG2-ACTB-RAB5A 0 | HepG2-CANX-COX4 0 | HepG2-GM130-SQSTM1 0 | HepG2-TP53BP1-CLTA 0 | HepG2-TUBA1B-RELA 0 | WPMY1-ACTB-RAB5A 0 | WPMY1-CANX-COX4 0 | WPMY1-GM130-SQSTM1 0 | WPMY1-TP53BP1-CLTA 0 | WPMY1-TUBA1B-RELA 0
